Lassa entry inh: Lassa virus entry inhibition. Lassa virus pseudotype entry inhibition, cell reporter. Potency, µM (top dose mostly 37.9 µM), hits mostly inhibitors. 300,000 tested, 1.2% active. AID 540256; calls by dose curve; tested in HEK293 cells; note: nearly all actives have a fitted effect of over 50% in size
HCV inh: HCV inhibition; Huh7.5.1 HCVcc-Cre infection, luciferase reporter, 44 h; Potency, µM (doses to about 41.8 µM), hits mostly inhibitors; 340,000 tested, 3.4% active; AID 651820; active = well fitted inhibition curve with a large enough effect; inconclusive = small, poorly fitted or top-dose-only effect, or another doubt; inactive = no such curve, though single readings can be large or run the other way
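A cell-based infection assay in which seeded cells (1,000 per well) receive test compound after 4 h, are inoculated with HCVcc-Cre at approximately 0.5 moi, and are incubated 44 h before luminescence detection.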
SARS PLP yeast: inhibitors of SARS-CoV papain-like protease in yeast; S. cerevisiae expressing SARS-CoV PLpro, growth rescue; Potency, µM (titrated, usually from 32.9 µM), actives largely listed as activators; 330,000 tested, 0.19% active; calls by dose curve; note: nearly all actives have a fitted effect of over 55% in size
HCMV inh: human cytomegalovirus inhibition | HFF cells, HCMV-luciferase reporter, 72 h; stronger effect = lower value | activity change, negative = inhibition, % at 57.5 µM | 410,000 tested, 4.5% active; in the data active = activity change below about -60%; inconclusive = no clear call, values can overlap the other calls; inactive = above about -39%
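After 16 h attachment at 37C, HFF cells received test compound and HCMV-luciferase (1 PFU/cell); reporter luminescence read 72 h later, data normalized against buffer-only and known inhibitor Salinomycin.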
MARV entry inh: blocks Marburg virus binding to or entry into cells; 300,000 tested, 1.8% active; Potency, µM (series often up to 37.8 µM), hits mostly inhibitors; Marburg virus pseudotyped entry inhibition, cell reporter; calls by dose curve; tested in HEK293 cells
FMDV antiviral: blocks foot and mouth disease virus; Potency, µM (highest dose often 57.9 µM), usual class: inhibitors; FMDV antiviral cell-based qHTS; AID 1159524; 410,000 tested, 1.2% active; calls by dose curve; tested in HEK293T cells; note: read-out not given here; nearly all actives have a fitted effect of over 45% in size
Numbers stand for hits; n = inactive; u = inconclusive; x = not tested or not shown; ! = not active in a repeat. Only some compounds are listed: those with a hit (about 8% of all), similar ones and a draw of the others.

SMILES	Lassa entry inh	HCV inh	SARS PLP yeast	HCMV inh	MARV entry inh	FMDV antiviral
COc1ccccc1OCCOCCN1CCCC1	x	n	n	n	x	n
Cc1cccc(-c2ccc(NC(=O)C3CCN(CC4CC4)CC3)cc2)c1	n	10µM	n	n	u	n
COc1cccc(CN2CCC(C(=O)Nc3ccc(-c4cccc(C)c4)cc3)CC2)c1O	x	10µM	n	n	x	u
Cc1cc(C(=O)COC(=O)Cc2n[nH]c(=O)c3ccccc23)c(C)n1-c1ccc2c(c1)OCCO2	n	n	n	-77.1	n	u
Cc1cc(C(=O)CSc2nncs2)c(C)n1-c1ccc2c(c1)OCO2	n	u	n	-69.1	n	x
O=C1[C@H]2[C@@H]3[C@@H](O)[C@H](O)CC(=NOCc4ccccc4)[C@@H]3CC[C@H]2C(=O)N1C[C@@H]1CCCO1	x	x	x	x	n	x
Cc1cccc(-n2c(-c3csc4ccccc34)n[nH]c2=S)c1	n	n	n	-70	n	n
CCN1CCN(C(=O)c2ccc3c(c2)N(Cc2ccccc2F)C(=O)c2ccccc2S3=O)CC1 (stereo not given)	n	x	x	n	n	n
O=C(C[n+]1cccc(C(=O)N/N=C/c2ccc(Br)cc2)c1)c1ccccc1	x	u	n	n	x	n
Cc1ccccc1CN1[C@@H](C)[C@H](c2ccccc2)Oc2cccc(NCC(C)C)c2S1(=O)=O	x	x	x	n	x	x
CC1CCN(c2nc3ccc(C(=O)O)cc3s2)CC1	0.63µM	n	n	-78	u	u
O=[N+]([O-])c1ccc(N/N=C/c2cccc(O)c2O)c(S(=O)(=O)N2CCOCC2)c1	x	2.8µM	n	n	x	u
CC(C)CN1CN(Cc2ccco2)CNC1=S	n	n	n	n	u	n
CC(CNC(=O)c1cc2ccccn2n1)c1ccccc1 (stereo not given)	n	x	x	n	x	n
CCOC(=O)c1c(NC(=O)c2c(N)n(CCCOC)c3nc4ccccc4nc23)sc2c1CCCC2	n	u	n	n	n	x
CCOC(=O)CN1C(=O)C(Sc2n[nH]c(-c3ccc(C)cc3)n2)CCc2ccccc21 (stereo not given)	u	u	n	u	u	28µM
O=C(c1ccc(Cl)cc1)C1CCCN(Cc2ccc3nonc3c2)C1 (stereo not given)	x	22µM	n	n	x	n
CC(C)c1cc(C(=O)NC2CCCc3c2cnn3-c2ccccc2F)no1 (stereo not given)	x	11µM	n	-88	x	n
O=C(c1cc(Sc2cccc(Cl)c2)nc2ccccc12)N1CCN(c2ccccn2)CC1	u	10µM	n	u	u	n
Cc1ccc(NC(=O)c2nnn(Cc3cccc(C(F)(F)F)c3)c2N)c(C)c1	u	x	x	n	n	n
COc1cccc(-n2c(-c3ccco3)nc3c(cnn3-c3ccccc3C)c2=O)c1	u	x	x	n	u	14µM
CC1=C(C(=O)Nc2cccc(C(=O)NC3CCCC(C)C3C)c2)SCCO1 (stereo not given)	x	12.6µM	n	n	x	n
Cc1cccc(N2C(=O)NC(=O)/C(=C\c3ccc(N4CCOCC4)cc3)C2=O)c1	n	n	n	u	n	n
Cc1cc(N/N=C/c2ccccc2[N+](=O)[O-])nc(-n2nc(C)cc2C)n1	u	2.5µM	n	-99	u	u
CCc1nc2c(cnn2-c2ccc(Cl)cc2)c(=O)n1-c1ccc(OC)cc1	u	11µM	n	n	u	u
SMILES	Lassa entry inh	HCV inh	SARS PLP yeast	HCMV inh	MARV entry inh	FMDV antiviral
O=C(NC1CCCCC1)Sc1ccc(Cl)cc1	n	n	n	n	n	32µM
CCOC(=O)[C@@H]1[C@H]2COc3ccc(Br)cc3[C@H]2N2C(=O)N(c3ccc(C(F)(F)F)cc3)C(=O)[C@]12C	x	n	n	-76	x	n
Nc1ccc2nc(-c3ccc(O)cc3)sc2c1	u	x	x	n	x	u
O=C(c1cc(Cl)ccc1Cl)N1CCN(c2ccccn2)CC1	n	n	n	u	u	u
Cc1cccnc1-n1c(-c2ccco2)nc2ccccc2c1=O	n	n	n	n	n	n
COc1cccc(/C=C(/C(=O)OCC(=O)NCC2CCCO2)c2ccccc2)c1 (stereo not given)	n	n	n	n	n	n
COC(=O)[C@H](CO)N1C(=O)[C@@H]2[C@@H](C1=O)[C@H]1C=C[C@@H]2C1	n	x	x	x	x	x
Cc1nc2ccn(Cc3ccco3)c(=O)c2cc1C(=O)Nc1ccc(F)cc1	n	x	x	u	x	n
CCC(=O)NC(c1cc(Cl)c2cccnc2c1O)C1CC1 (stereo not given)	x	x	n	-95	x	u
N=NC(=O)c1ccccc1Nc1c(O)[nH]c2ccccc12	6.3µM	n	x	n	u	u
Cc1ccc(NC(=O)N2CCC(CN3CCCCCC3)CC2)c(Cl)c1	n	x	x	u	x	n
COc1ccc(N[C@H]2CC(=O)N(C)C2=O)cc1	x	x	x	x	n	x
O=C(Nc1ccc(-n2cccc2)cc1)C1=COC2=NC(=O)N(Cc3ccccc3)CCN12	x	x	x	-87	x	x
CSc1ccc(CCNC(=O)c2ccc(-n3c(C)cc4c3CCCC4)cc2)cc1	u	x	x	-98	x	n
O=C(NCCc1ccc(Cl)cc1)c1ccc2c(c1)N(Cc1ccccc1)C(=O)CS2	n	x	x	u	x	u
CN=C(NC1CCCCC1)c1ccc(Cl)cc1	n	n	n	-60	u	n
Nc1ccc(-c2nc3ccc(C(=O)O)cc3s2)cc1	0.46µM	n	n	-85	0.46µM	u
COc1cccc(/C=C(/C(=O)OCC(=O)NC2CCCCCCC2)c2ccccc2)c1	n	11.2µM	n	u	n	u
COC1CC(OC2CCC3(C)C(CCC4C3CCC3(C)C(C5=CC(=O)OC5)C(OC(C)=O)CC43O)C2)OC(C)C1OC1OC(COC2OC(CO)C(O)C(O)C2O)C(O)C(O)C1O (stereo not given)	x	x	n	x	x	x
CN(C)c1ccc(C(CNC(=O)c2ccc(C(C)(C)C)cc2)N2CCOCC2)cc1 (stereo not given)	u	x	x	n	x	n
O=C(CN1C(=O)C2CCCCN2c2ccc(C(=O)N3CCCC3)cc21)NCc1ccccc1F (stereo not given)	n	x	x	n	x	n
Cc1ccsc1C(=O)NCc1ccccc1Cl	x	n	n	n	n	n
CCCCN1CNC(=S)N(CCc2ccccc2)C1	u	n	n	n	u	n
COc1ccc(-c2cc(CCCC(=O)N3CCN(c4ccc(OC)cc4)CC3)no2)cc1	x	11µM	n	n	n	u
O=C(C/C=N\OCc1ccc([N+](=O)[O-])cc1)Nc1ccc(Br)cc1	n	n	n	-66	n	n
CCOC(=O)CN1C(=O)C(Sc2n[nH]c(-c3cccc(C)c3)n2)CCc2ccccc21 (stereo not given)	n	n	n	n	u	u
COc1ccc2nc(SCC(=O)NCc3ccccc3)[nH]c2c1	x	n	n	n	x	n
O=C(COc1ccc([N+](=O)[O-])cc1)NNC(=O)Nc1ccc([N+](=O)[O-])cc1	x	n	u	n	x	n
